Test results as given in PubChem BioAssay (Tox21).
Inconclusive results are not listed. The source made the active and inactive calls. The call rests on the fitted dose curve; in most records, active means well fitted inhibition curve with a large enough effect in the repeat runs; inconclusive means weak or mixed curves; inactive means flat fitted curve, though single readings scatter.

Biological target: Voltage-gated inwardly rectifying potassium channel KCNH2 (Homo sapiens) (UniProt Q12809)
Assay: Human Ether-a-go-go-Related Gene (hERG) channel small molecule antagonists: fluorescence cell-based qHTS assay (AID 1671200); further: nearly all actives have a fitted effect of over 50% in size
Conditions: hERG-U2OS cells, FluxOR thallium flux fluorescence; series mostly up to 76.8 µM; activity change, negative = inhibition: at the top concentration
Description: National Center for Advancing Translational Sciences [NCATS]
U.S. Environmental Protection Agency [EPA]
National Institutes of Environmental Health Sciences [NIEHS]
National Toxicology Program [NTP]
U.S. Food and Drug Administration [FDA]
Mutations in the hERG channel cause Long QT (LQT) syndrome. LQT syndrome is a cardiac disorder which can cause ventricle arrhythmia and sudden death. Additionally, compounds which block the hERG channel can cause acquired LQT syndrome. Several FDA approved drugs have been removed from the market due to their hERG blocking activity. A cell-based hERG channel inhibition assay can be used to screen chemical compounds that inhibit hERG channel. This assay measures hERG channel activity using thallium ions as surrogate ions to measure potassium into the cells.
Tox21 Assay Protocol Summary:
hERG-U2OS cells were resuspended in culture medium and dispensed into 1536-well, black wall/clear-bottom plates at 1000cells/well/3uL using a Multidrop Combi dispenser (Thermo Fisher, Waltham, MA). After plates were incubated at 37 C overnight, 3 uL of Loading Buffer provided by FluxOR II Potassium Ion Channel Assay kit (Thermo, Carlsbad, CA) was added to each well. The assay plates were then incubated at room temperature in the dark for 1h. […] After the assay plates were incubated at room temperature for 10 min, 1 uL of Stimulus Buffer provided by FluxOR II Potassium Ion Channel Assay kit was added into each well and fluorescence intensity (480nm excitation/540nm emission) was continuously measured for 2 min at 1 second intervals using a Functional Drug Screening System (FDSS) 7000EX kinetic plate reader (Hamamatsu, Japan).
On the % scale 0 is the no-effect control and ±100 the full control effect; potency means the concentration at half of the fitted maximal effect.

Voltage-gated inwardly rectifying potassium channel KCNH2 (Homo sapiens), sequence (Q12809 whole entry, looked up): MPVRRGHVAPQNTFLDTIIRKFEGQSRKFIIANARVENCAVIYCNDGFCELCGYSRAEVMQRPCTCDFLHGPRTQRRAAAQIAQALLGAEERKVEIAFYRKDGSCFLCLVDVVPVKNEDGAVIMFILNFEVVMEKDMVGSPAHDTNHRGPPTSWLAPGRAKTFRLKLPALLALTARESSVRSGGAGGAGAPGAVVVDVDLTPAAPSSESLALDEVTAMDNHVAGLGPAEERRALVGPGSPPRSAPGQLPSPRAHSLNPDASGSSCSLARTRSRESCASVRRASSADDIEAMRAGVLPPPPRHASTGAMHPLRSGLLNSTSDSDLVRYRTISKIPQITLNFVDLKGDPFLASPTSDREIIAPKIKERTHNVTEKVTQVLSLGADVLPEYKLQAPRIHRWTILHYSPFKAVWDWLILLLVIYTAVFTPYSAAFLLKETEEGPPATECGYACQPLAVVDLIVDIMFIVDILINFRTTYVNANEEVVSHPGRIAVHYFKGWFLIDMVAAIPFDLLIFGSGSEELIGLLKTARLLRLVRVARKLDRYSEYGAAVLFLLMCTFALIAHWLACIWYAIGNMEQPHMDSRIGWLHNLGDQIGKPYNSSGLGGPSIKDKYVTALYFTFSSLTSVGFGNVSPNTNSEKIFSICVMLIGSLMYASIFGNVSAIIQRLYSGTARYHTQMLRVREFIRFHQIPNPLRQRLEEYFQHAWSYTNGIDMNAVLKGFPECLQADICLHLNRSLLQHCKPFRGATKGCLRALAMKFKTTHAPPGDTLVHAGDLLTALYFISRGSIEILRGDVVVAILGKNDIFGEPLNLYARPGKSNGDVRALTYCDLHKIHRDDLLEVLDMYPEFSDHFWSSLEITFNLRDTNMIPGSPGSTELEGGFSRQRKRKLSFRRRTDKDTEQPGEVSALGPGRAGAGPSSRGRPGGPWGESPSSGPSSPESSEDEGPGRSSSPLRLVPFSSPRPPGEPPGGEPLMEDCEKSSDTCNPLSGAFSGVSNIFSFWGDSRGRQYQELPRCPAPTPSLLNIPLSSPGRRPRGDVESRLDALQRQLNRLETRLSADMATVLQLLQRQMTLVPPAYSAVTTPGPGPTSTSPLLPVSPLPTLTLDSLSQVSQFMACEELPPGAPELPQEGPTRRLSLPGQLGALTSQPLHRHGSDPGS

Q: How did the “activity change, negative = inhibition” value turn out when `NCCCNCCCN` was run?
A: -15.6% (inactive)

Q: For `COc1cc(Cl)c(OC)cc1Cl`, which “activity change, negative = inhibition” value is on record?
A: 1.33% (inactive)

Q: For `ClCC(Br)CBr` (stereo not given), which “activity change, negative = inhibition” value is on record?
A: 2.71% (inactive)

Q: Which “activity change, negative = inhibition” value does the source give for `O=C1C(=O)c2cccc3cccc1c23` here?
A: -10.9% (inactive)

Q: Which Potency does the source give for `Clc1ccc(C(OCCN2CCCCC2)c2ccccc2)cc1` (stereo not given) here?
A: 0.601 µM (active)

Q: For `O=[Se]=O`, which “activity change, negative = inhibition” value is on record?
A: -1.26% [at 35.3 µM] (inactive)

Q: With `C=CC[C@]1(O)CC[C@H]2[C@@H]3CCC4=CC(=O)CCC4=C3C=C[C@@]21C` as the compound, how does the “activity change, negative = inhibition” value read?
A: -3.14% [at 35.3 µM] (inactive)

Q: How did the “activity change, negative = inhibition” value turn out when `NNC(=O)c1cccnc1` was run?
A: -0.193% (inactive)

Q: For `Clc1cccc(SC2CCNCC2)n1`, which “activity change, negative = inhibition” value is on record?
A: -2.32% [at 35.3 µM] (inactive)

Q: `O=C(Nc1ccccc1)Nc1ccnc(Cl)c1` was tested. Which “activity change, negative = inhibition” value did it give?
A: 0.82% (inactive)

Q: `OC(c1ccc(Cl)cc1)(c1ccc(Cl)cc1)c1cccnc1` was tested. Which Potency did it give?
A: 34.7 µM (active)

Q: With `C=CCN1CC[C@]23c4c5ccc(O)c4O[C@H]2C(=O)CC[C@@]3(O)[C@H]1C5` as the compound, how does the “activity change, negative = inhibition” value read?
A: -11.6% [at 35.3 µM] (inactive)

Q: Which Potency does the source give for `CCOP(=S)(OCC)Oc1nc(Cl)c(Cl)cc1Cl` here?
A: inactive

Q: For `O=[N+]([O-])c1ccccc1CCl`, which “activity change, negative = inhibition” value is on record?
A: 1.26% (inactive)

Q: `CCCCCCCCOC(=O)c1ccc(C(=O)OCCCCCCCC)c(C(=O)OCCCCCCCC)c1` was tested. Which “activity change, negative = inhibition” value did it give?
A: 0.0969% (inactive)

Q: Which “activity change, negative = inhibition” value does the source give for `C=COC(C)=O` here?
A: -1.23% (inactive)

Q: With `ClCCCCBr` as the compound, how does the “activity change, negative = inhibition” value read?
A: 0.211% (inactive)

Q: How did the “activity change, negative = inhibition” value turn out when `O=C1c2ccccc2C(=O)C1C(=O)C(c1ccccc1)c1ccccc1` was run?
A: -2.63% [at 35.3 µM] (inactive)

Q: `CCCC(=O)Cl` was tested. Which “activity change, negative = inhibition” value did it give?
A: -6.48% (inactive)

Q: Which “activity change, negative = inhibition” value does the source give for `ClCc1cccc(Cl)c1` here?
A: 33.5% [at 35.3 µM] (inactive)

Q: How did the “activity change, negative = inhibition” value turn out when `COC(C)(C)CCC[C@H](C)C/C=C/C(C)=C/C(=O)OC(C)C` was run?
A: -17.3% (inactive)

Q: `C=CC(=O)OCC(C)C` was tested. Which “activity change, negative = inhibition” value did it give?
A: 0.84% (inactive)

Q: `CC(C)=CCOc1c2occc2cc2ccc(=O)oc12` was tested. Which “activity change, negative = inhibition” value did it give?
A: -3.88% [at 35.3 µM] (inactive)

Q: With `N#C/C(N)=C(/N)C#N` as the compound, how does the “activity change, negative = inhibition” value read?
A: -1.95% (inactive)

Q: Which “activity change, negative = inhibition” value does the source give for `Cc1ccccc1CCl` here?
A: 25.3% (inactive)

Q: `N#CCC#N` was tested. Which “activity change, negative = inhibition” value did it give?
A: 4.05% (inactive)

Q: How did the “activity change, negative = inhibition” value turn out when `CCC(Cl)CCl` (stereo not given) was run?
A: -0.777% (inactive)

Q: Which “activity change, negative = inhibition” value does the source give for `O=[N+]([O-])c1cc(C(F)(F)F)cc([N+](=O)[O-])c1Cl` here?
A: -23.4% (inactive)

Q: `COP(=S)(OC)Oc1ccc([N+](=O)[O-])cc1Cl` was tested. Which “activity change, negative = inhibition” value did it give?
A: -6.09% (inactive)

Q: `c1cc2ccc3cccc4ccc(c1)c2c34` was tested. Which “activity change, negative = inhibition” value did it give?
A: 49.2% (inactive)

Q: `O=C(CBr)Nc1ccc(Cl)cc1C(=O)c1ccccc1F` was tested. Which “activity change, negative = inhibition” value did it give?
A: 8.75% [at 35.3 µM] (inactive)

Q: With `CC(C)N(C(=O)COc1nnc(C(F)(F)F)s1)c1ccc(F)cc1` as the compound, how does the “activity change, negative = inhibition” value read?
A: -1.69% (inactive)

Q: `CCC(C)(NC(=O)c1cc(Cl)c(C)c(Cl)c1)C(=O)CCl` (stereo not given) was tested. Which Potency did it give?
A: 43.9 µM (active)

Q: With `CCCCNP(N)(N)=S` as the compound, how does the “activity change, negative = inhibition” value read?
A: 3.76% (inactive)

Q: For `Clc1cc(C(Cl)(Cl)Cl)cnc1Cl`, which “activity change, negative = inhibition” value is on record?
A: -0.541% (inactive)

Q: With `CCCN(CCC)c1c([N+](=O)[O-])cc(S(C)(=O)=O)cc1[N+](=O)[O-]` as the compound, how does the “activity change, negative = inhibition” value read?
A: -23% (inactive)

Q: Which Potency does the source give for `CCOP(=O)(OCC)Oc1ccc([N+](=O)[O-])cc1` here?
A: inactive

Q: `CCCN(CCCl)c1c([N+](=O)[O-])cc(C(F)(F)F)cc1[N+](=O)[O-]` was tested. Which “activity change, negative = inhibition” value did it give?
A: -17.7% (inactive)

Q: How did the “activity change, negative = inhibition” value turn out when `CC(c1ccc(O)cc1)(c1ccc(O)cc1)c1ccc(O)cc1` was run?
A: -15% (inactive)

Q: How did the “activity change, negative = inhibition” value turn out when `COC(=O)C(Br)CBr` (stereo not given) was run?
A: 0.414% (inactive)
